Measurements: the supplement of paper PMC6555819

Key:
Assay in all cases: PBM binding z-score (relative to random genomic background probes); higher = stronger binding; sequences stand for … in GC…GCGATTGACAGCGTAGAATGAAGG
[1] = tested on: PPARg:RXRa DBDmut IVT, anti-RXR (DBD mutation: RXRa K156A/R161A, NR concentration 270 nM, RXRa partner concentration 90 nM)
Method in brief: (§1)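 Probes were double-stranded and carried 34-nt variable regions with direct-repeat seeds, single-nucleotide variants, half-site ablations and random human genomic background sequences, printed on custom Agilent 4×180K protein-binding microarrays. Arrays were incubated 1 h with ligand-free nuclear receptor dimers in PBS pH 7.4, 2% milk, 0.02% Triton X-100, 1 mM DTT, 0.2 mg/mL BSA and 0.4 mg/ml salmon testes DNA. Antibodies against each partner (one per run) detected binding, and scanned fluorescence was regression-normalized. Binding z-scores use the random background probes as reference.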

[2] = tested on: PPARg:RXRa IVT, anti-PPARg (NR concentration 270 nM, RXRa partner concentration 90 nM)
Method in brief: as §1

[3] = tested on: PPARg DBDmut:RXRa IVT, anti-PPARg (DBD mutation: PPARg1 K132A/R137A, NR concentration 270 nM, RXRa partner concentration 90 nM)
Method in brief: as §1

[4] = tested on: PPARg DBDmut IVT, anti-PPARg (DBD mutation: PPARg1 K132A/R137A, NR concentration 270 nM)
Method in brief: as §1

[5] = tested on: PPARg homodimer (NR concentration 180 nM)
Method in brief: as §1

[6] = tested on: PXR:RXRa (NR concentration 270 nM, RXRa partner concentration 90 nM)
Method in brief: as §1

[7] = tested on: PXR homodimer (NR concentration 270 nM)
Method in brief: as §1

[8] = tested on: RARa:RXR (NR concentration 270 nM, RXRa partner concentration 90 nM)
Method in brief: as §1

[9] = tested on: RARa homodimer (NR concentration 270 nM)
Method in brief: as §1

[10] = tested on: RARb:RXRa (NR concentration 270 nM, RXRa partner concentration 90 nM)
Method in brief: as §1

Sequence | PBM binding z-score [1] | PBM binding z-score [2] | PBM binding z-score [3] | PBM binding z-score [4] | PBM binding z-score [5] | PBM binding z-score [6] | PBM binding z-score [7] | PBM binding z-score [8] | PBM binding z-score [9] | PBM binding z-score [10]
CGTCCAAGGTCAAACGTCAGTGAAGAGATGACGG | 4.12 | 4.1 | 0.591 | -0.466 | 2.61 | 4.43 | 0.834 | 5.04 | 0.465 | 5.22
GGAACGAGGGCATTCGAGGTGATAGCATGGCGAT | 3.12 | 2.76 | 0.0817 | -0.391 | 0.378 | 2.36 | 0.0978 | 1.4 | -0.289 | 1.97
CAAACTAGGTCACAGAGTTCAAAGTCCGTGCGTA | 8.6 | 9.07 | 5.41 | 5.72 | 4.68 | 6.97 | 14.2 | 5.88 | 1.27 | 4.91
ATCTCTAGGTAAAGTTAAGTGAAAGATCGATAGA | 2.61 | 1.99 | 0.949 | 2.08 | 0.251 | -0.00139 | 0.451 | 0.249 | 0.961 | 0.312
ATCTCTAGGTAAAAGCTCAGTGAATCCCGAGGAT | 2.43 | 1.66 | 0.208 | 0.808 | -0.0545 | -0.626 | -0.475 | -0.548 | 0.418 | -0.0301
TCGAGTAGGTTACCAATGGGGCATTAAGCTTTCT | 2.97 | 2.74 | -0.388 | -0.404 | -0.656 | -0.325 | -1.08 | 0.0202 | -1.28 | 0.864
TGTTGTAGATCAATAGAGGTTAAGAAAGTGCGCT | -0.0957 | 0.893 | 1.29 | 1.09 | 1.38 | 3.29 | 0.289 | 1.76 | 1.61 | 1.01
GCGACTGGGGCATCAGCAGGTTACCAGAACTTAA | 3.48 | 3.19 | -0.703 | -1.1 | 0.612 | -0.0392 | -0.687 | 0.483 | -0.801 | 0.987
TCTGCTAGGTCAACGATGTTCAGCTAATCTGCTA | 4.36 | 4.43 | 0.0539 | 0.546 | 0.745 | 1.4 | -0.689 | 2 | -0.343 | 4.15
TCTTGTAGATCAACAAGAGGTTAAGAAAGATCGA | 1.35 | 0.865 | 0.785 | 0.787 | -0.0436 | 1.27 | 0.0734 | 1.63 | -0.225 | 0.99
CAAACTAGGTCAGAGGTCAAAGTCGAGCCAACCA | 8.29 | 8.85 | 2.06 | 4.69 | 5.7 | 6.37 | 2.49 | 8.36 | 2.29 | 5.18
ATCGAAAGGACGTGAGGTGAGTATACAGAAAGGC | -0.822 | 0.152 | 1.3 | 0.397 | 0.165 | -0.361 | -0.0869 | 0.0924 | 0.0832 | 1.09
CCTAGTTGGTCAAGGCCACACACGCTATAGGTAC | 1.25 | 1.16 | 0.294 | 0.121 | 1 | 0.291 | 1.6 | 0.34 | 0.796 | 1.76
CCTAGCAGGCCAACCTGGGTCACTCAAGGCTTGA | 1.14 | 1.46 | -0.885 | -0.95 | 0.425 | 1.46 | -0.576 | 1.44 | 0.141 | 1.96
ATATGTAGGCTAGCTGGGGTCATTCAGACTAGGC | 4.55 | 3.66 | 1.11 | 0.266 | 1.81 | 5.32 | 2.19 | 5.28 | 0.344 | 2.28
TTACCAAGGTGAAAGGTCGTAGATGCACGCCTTG | 2.23 | 5.05 | 1.07 | 0.00894 | 2.17 | 4.04 | 0.0928 | 5.82 | -0.336 | 3.31
TCATATAGGTAAAGGTGAAAATCGAACGATATGA | 3.76 | 4.08 | 1.54 | 1.02 | 0.818 | 0.873 | 0.241 | 1.5 | 0.976 | 1.73
CCTCGGAGGAGAGAAGGTCAGAGCTGTCCGCTTT | -0.223 | -0.125 | -1.3 | -1.71 | 0.917 | 1.24 | -0.114 | 1.74 | -0.103 | 2.35
GCAGACAGGTGAAACGCAGGTTACTCAGGGTGGC | 1.13 | 0.617 | -0.717 | -0.933 | -0.435 | 0.076 | -0.507 | 0.833 | -0.748 | 1.02
CGAACTAGGTCAAGGACAGTTAATCTCCGCACGC | 8.24 | 8.35 | 2.25 | 0.939 | 1.62 | 1.5 | 0.185 | 1.87 | 0.669 | 3.76
TAAACAGGGTCAAAGGCCAGAGTACGAATGTCGA | 3.53 | 5.43 | 2.69 | 2.41 | 3.24 | 4.51 | 0.672 | 6.19 | 0.87 | 4.33
TCTCCTAGGTCAACGATGGTCAGCTAATCTGCTA | 4.1 | 4.22 | 0.539 | 1.02 | 2.22 | 2.36 | -0.309 | 2.66 | 0.663 | 4.28
TTACCAAGGTGAAGGTCGATGATCCCTCTGTAGA | 1.53 | 3.14 | -0.416 | -0.0425 | 0.524 | 0.883 | 0.0636 | 1.36 | 0.0108 | 2.11
CTCGAAAGGTCGGTTCAGGTGAGTATACGGATAA | 0.179 | 0.896 | 0.489 | 0.134 | 0.753 | 2.53 | 0.887 | 2.11 | 0.864 | 2.96
